Experimental data reported in PubChem BioAssay AID1159580 (chemical genetic matrix, 2015).
“And” between values parts separate entries of the source, which are not always exact repeats. Equal values may be shown once. Among all 5,500 compounds or so, about 2,000 (36%) were called active. About 18% were inconclusive and are not listed. Cut-off read from the data, not from the text of the source: active = normalized growth mostly below about 0.91 (no sharp cut-off); inconclusive = no clear call, values can overlap the other calls; inactive = mostly above about 0.92. The list shows a part of the results.

Assay: chemical genetic growth profiling, strain panel (AID 1159580);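 note: tested at 20 µM; growth read once vehicle control cultures reached saturation at 30 °C; 1 = growth at the plate median or of vehicle wells; lower values mean less growth of the strain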
Settings: S. cerevisiae deletion strains, growth OD
[1] = locus YAL013W, strain DEP1, stronger effect = lower value

Measured: normalized growth

CCCCCC1C(=O)CCC1CC(=O)O (stereo not drawn)
inactive: [1] 0.997 | locus YAL021C, strain ccr4, stronger effect = lower value 0.984 | locus YAL026C, strain drs2, stronger effect = lower value 0.994 | locus YAL030W, strain snc1, stronger effect = lower value 0.984 | locus YBL061C, strain skt5, stronger effect = lower value 0.988 | locus YBR009C, strain hhf1, stronger effect = lower value 1.01 | locus YBR021W, strain FUR4, stronger effect = lower value 0.991 | locus YBR023C, strain chs3, stronger effect = lower value 0.99 | locus YBR171W, strain sec66, stronger effect = lower value 1 | locus YBR229C, strain ROT2, stronger effect = lower value 1 | locus YBR231C, strain swc5, stronger effect = lower value 1 | locus YBR279W, strain paf1, stronger effect = lower value 0.98 | locus YCL011C, strain gbp2, stronger effect = lower value 0.995 | locus YCL016C, strain dcc1, stronger effect = lower value 0.98 | locus YCL029C, strain bik1, stronger effect = lower value 0.998 | locus YCL061C, strain MRC1, stronger effect = lower value 0.991 | locus YCL069W, strain vba3, stronger effect = lower value 0.995 | locus YCR088W, strain abp1, stronger effect = lower value 0.976 | locus YDL005C, strain med2, stronger effect = lower value 0.982 | locus YDL035C, strain GPR1, stronger effect = lower value 1.01 | locus YDL040C, strain nat1, stronger effect = lower value 0.995 | locus YDL074C, strain BRE1, stronger effect = lower value 1.01 | locus YDL101C, strain DUN1, stronger effect = lower value 1.01 | locus YDL134C, strain PPH21, stronger effect = lower value 1.06 | locus YDL185W, strain tfp1, stronger effect = lower value 0.974 | locus YDL192W, strain arf1, stronger effect = lower value 0.986 | locus YDR001C, strain nth1, stronger effect = lower value 0.986 | locus YDR069C, strain doa4, stronger effect = lower value 1.01 | locus YDR101C, strain arx1, stronger effect = lower value 0.99 | locus YDR137W, strain rgp1, stronger effect = lower value 0.998 | locus YDR150W, strain NUM1, stronger effect = lower value 1.02 | locus YDR159W, strain sac3, stronger effect = lower value 0.997 | locus YDR162C, strain NBP2, stronger effect = lower value 1.04 | locus YDR195W, strain ref2 0.999 | locus YDR297W, strain sur2, stronger effect = lower value 0.988 | locus YDR318W, strain mcm21, stronger effect = lower value 0.992 | locus YDR334W, strain swr1, stronger effect = lower value 0.981 | locus YDR335W, strain msn5, stronger effect = lower value 0.981 | locus YDR388W, stronger effect = lower value 0.994 | locus YDR392W, strain spt3, stronger effect = lower value 0.91 | locus YDR502C, strain sam2, stronger effect = lower value 1.01 | locus YEL003W, strain gim4, stronger effect = lower value 0.987 | locus YEL037C, strain rad23, stronger effect = lower value 0.972 | locus YEL061C, strain CIN8 (second series), stronger effect = lower value 0.984 | locus YEL061C, strain CIN8, stronger effect = lower value 1 | locus YER015W, strain faa2, stronger effect = lower value 0.983 | locus YER016W, strain bim1, stronger effect = lower value 0.984 | locus YER110C, stronger effect = lower value 0.982 | locus YER111C, strain swi4, stronger effect = lower value 0.975 | locus YER155C, strain BEM2 (second series), stronger effect = lower value 0.982 | locus YER155C, strain BEM2, stronger effect = lower value 0.989 | locus YER167W, strain BCK2, stronger effect = lower value 1.01 | locus YFR010W, strain ubp6, stronger effect = lower value 0.987 | locus YGL078C, strain dbp3, stronger effect = lower value 0.988 | locus YGL086W, strain mad1, stronger effect = lower value 0.994 | locus YGL167C, strain pmr1, stronger effect = lower value 0.986 | locus YGL173C, strain kem1, stronger effect = lower value 0.989 | locus YGL227W, strain vid30, stronger effect = lower value 0.998 | locus YGL240W, strain doc1, stronger effect = lower value 0.998 | locus YGL248W, strain PDE1, stronger effect = lower value 0.998 | locus YGL253W, strain hxk2, stronger effect = lower value 0.996 | locus YGR135W, strain pre9, stronger effect = lower value 0.994 | locus YGR252W, strain gcn5, stronger effect = lower value 0.993 | locus YHR013C, strain ard1, stronger effect = lower value 0.972 | locus YHR027C, strain rpn1, stronger effect = lower value 0.98 | locus YHR030C, strain SLT2, stronger effect = lower value 0.992 and 0.982 | locus YHR079C, strain IRE1 (second series), stronger effect = lower value 0.987 | locus YHR079C, strain IRE1, stronger effect = lower value 0.99 | locus YHR094C, strain hxt1, stronger effect = lower value 0.969 | locus YHR129C, strain ARP1, stronger effect = lower value 1 | locus YHR142W, strain chs7, stronger effect = lower value 0.973 | locus YHR200W, strain rpn10, stronger effect = lower value 0.988 | locus YIL066C, strain RNR3, stronger effect = lower value 1.03 | locus YIL073C, strain SPO22, stronger effect = lower value 1.04 | locus YIL125W, strain kgd1, stronger effect = lower value 0.985 | locus YIR030C, strain dcg1, stronger effect = lower value 0.986 | locus YJL092W, strain hpr5, stronger effect = lower value 0.983 | locus YJL095W, strain BCK1 (second series), stronger effect = lower value 0.993 | locus YJL095W, strain BCK1, stronger effect = lower value 1.05 and 0.989 | locus YJL115W, strain asf1, stronger effect = lower value 0.973 | locus YJL129C, strain trk1, stronger effect = lower value 0.961 | locus YJL134W, strain LCB3, stronger effect = lower value 0.991 | locus YJL154C, strain vps35, stronger effect = lower value 0.982 | locus YJL164C, strain tpk1, stronger effect = lower value 0.998 | locus YJL166W, strain qcr8, stronger effect = lower value 0.996 | locus YJL168C, strain set2, stronger effect = lower value 0.991 | locus YJL187C, strain SWE1 (second series), stronger effect = lower value 1.02 | locus YJL187C, strain SWE1, stronger effect = lower value 0.984 | locus YJR043C, strain POL32, stronger effect = lower value 1.03 | locus YJR066W, strain TOR1, stronger effect = lower value 0.967 | locus YKL009W, strain mrt4, stronger effect = lower value 0.972 | locus YKL068W, stronger effect = lower value 0.981 | locus YKL085W, strain MDH1 (second series), stronger effect = lower value 0.992 | locus YKL085W, strain MDH1, stronger effect = lower value 0.992 | locus YKL160W, strain elf1, stronger effect = lower value 0.978 | locus YKL190W, strain CNB1, stronger effect = lower value 1 | locus YKR001C, strain vps1, stronger effect = lower value 0.987 | locus YKR026C, strain gcn3, stronger effect = lower value 0.985 | locus YKR091W, strain srl3, stronger effect = lower value 0.98 | locus YLL001W, strain dnm1, stronger effect = lower value 0.961 | locus YLL026W, stronger effect = lower value 0.994 | locus YLL041C, strain sdh2, stronger effect = lower value 0.989 | locus YLR027C, strain aat2, stronger effect = lower value 0.984 | locus YLR039C, strain RIC1, stronger effect = lower value 1.06 | locus YLR058C, strain SHM2, stronger effect = lower value 1.01 | locus YLR102C, strain apc9, stronger effect = lower value 0.978 | locus YLR113W, strain HOG1, stronger effect = lower value 0.95 | locus YLR221C, strain rsa3, stronger effect = lower value 0.993 | locus YLR258W, strain gsy2, stronger effect = lower value 0.986 | locus YLR262C, strain YPT6 (second series), stronger effect = lower value 0.99 | locus YLR262C, strain YPT6, stronger effect = lower value 1.07 | locus YLR268W, strain sec22, stronger effect = lower value 1 | locus YLR320W, strain mms22, stronger effect = lower value 0.967 | locus YLR330W, strain CHS5, stronger effect = lower value 0.993 | locus YLR342W, strain FKS1 (second series), stronger effect = lower value 1.02 | locus YLR342W, strain FKS1, stronger effect = lower value 0.982 | locus YLR357W, strain rsc2, stronger effect = lower value 0.994 | locus YLR370C, strain arc18, stronger effect = lower value 0.983 | locus YLR371W, strain rom2, stronger effect = lower value 0.987 | locus YLR384C, strain iki3, stronger effect = lower value 0.978 | locus YLR418C, strain cdc73, stronger effect = lower value 0.989 | locus YML016C, strain PPZ1, stronger effect = lower value 0.995 | locus YML032C, strain rad52, stronger effect = lower value 0.987 | locus YML120C, strain ndi1, stronger effect = lower value 0.99 | locus YML124C, strain tub3, stronger effect = lower value 0.985 | locus YMR058W, strain fet3, stronger effect = lower value 0.983 | locus YMR078C, strain ctf18, stronger effect = lower value 1.01 | locus YMR125W, strain sto1, stronger effect = lower value 0.965 | locus YMR129W, stronger effect = lower value 0.989 | locus YMR205C, strain PFK2, stronger effect = lower value 0.969 | locus YMR223W, strain ubp8, stronger effect = lower value 0.994 | locus YMR231W, strain pep5, stronger effect = lower value 0.983 | locus YMR307W, strain GAS1, stronger effect = lower value 1.06 | locus YNL067W, strain RPL9B, stronger effect = lower value 1.04 | locus YNL071W, strain lat1, stronger effect = lower value 0.99 | locus YNL128W, strain TEP1, stronger effect = lower value 1 | locus YNL183C, strain NPR1, stronger effect = lower value 0.931 | locus YNL209W, strain ssb2, stronger effect = lower value 0.995 | locus YNL233W, strain BNI4, stronger effect = lower value 1.03 | locus YNL248C, strain rpa49, stronger effect = lower value 0.99 | locus YNL250W, strain rad50, stronger effect = lower value 0.976 | locus YNL271C, strain bni1, stronger effect = lower value 0.969 | locus YNL298W, strain CLA4, stronger effect = lower value 0.968 | locus YNL307C, strain MCK1, stronger effect = lower value 0.989 | locus YNL322C, strain KRE1 (second series), stronger effect = lower value 0.972 | locus YNR049C, strain mso1, stronger effect = lower value 0.984 | locus YNR052C, strain pop2, stronger effect = lower value 0.975 | locus YOL006C, strain TOP1, stronger effect = lower value 1.02 | locus YOL012C, strain htz1 1.21 | locus YOL147C, strain pex11, stronger effect = lower value 0.986 | locus YOR001W, strain rrp6, stronger effect = lower value 0.997 | locus YOR061W, strain CKA2, stronger effect = lower value 0.996 | locus YOR069W, strain VPS5, stronger effect = lower value 0.993 | locus YOR070C, strain gyp1, stronger effect = lower value 0.99 | locus YOR080W, strain dia2, stronger effect = lower value 0.987 | locus YOR083W, strain WHI5, stronger effect = lower value 0.959 | locus YOR106W, strain vam3, stronger effect = lower value 0.987 | locus YOR136W, strain idh2, stronger effect = lower value 0.982 | locus YOR144C, strain elg1, stronger effect = lower value 0.994 | locus YOR184W, strain ser1, stronger effect = lower value 1.02 | locus YOR231W, strain MKK1, stronger effect = lower value 1.01 | locus YOR265W, strain rbl2, stronger effect = lower value 0.989 | locus YOR270C, strain vph1, stronger effect = lower value 0.961 | locus YOR290C, strain snf2, stronger effect = lower value 0.916 | locus YOR316C, strain cot1, stronger effect = lower value 0.981 | locus YPL051W, strain arl3, stronger effect = lower value 0.982 | locus YPL055C, strain LGE1, stronger effect = lower value 1.06 | locus YPL078C, strain atp4, stronger effect = lower value 0.979 | locus YPL106C, strain sse1, stronger effect = lower value 0.99 | locus YPL240C, strain hsp82, stronger effect = lower value 0.985 | locus YPL256C, strain CLN2, stronger effect = lower value 0.964 | locus YPR119W, strain clb2, stronger effect = lower value 0.988 | locus YPR141C, strain kar3, stronger effect = lower value 0.981 | locus YPR163C, strain tif3, stronger effect = lower value 0.978 | locus YPR167C, strain met16, stronger effect = lower value 0.997 | strain wtn01, stronger effect = lower value 1.01

CCn1cnc2c(Nc3cccc(Cl)c3)nc(N[C@@H]3CCCC[C@@H]3N)nc21
inactive: [1] 0.985 | locus YAL040C, strain CLN3, stronger effect = lower value 1.02 | locus YCL061C, strain MRC1 (second series), stronger effect = lower value 0.998 | locus YDR363W, strain ESC2, stronger effect = lower value 0.993 | locus YER002W, strain NOP16, stronger effect = lower value 1.03 | locus YGR078C, strain PAC10, stronger effect = lower value 1.01 | locus YGR229C, strain SMI1, stronger effect = lower value 0.993 | locus YMR263W, strain SAP30, stronger effect = lower value 1 | locus YNL175C, strain NOP13, stronger effect = lower value 1.08 | locus YNL224C, strain SQS1, stronger effect = lower value 1.04 | locus YOR083W, strain WHI5 (second series), stronger effect = lower value 0.991 | locus YPL241C, strain CIN2, stronger effect = lower value 1.01
